Sampled rows, rich in hits. Any-hit rate of the full collection: about 9.9%.
IL-1B inflam inh: qHTS for Inhibitors of Inflammasome Signaling: IL-1-beta AlphaLISA Primary Screen; THP-1 LPS/ATP IL-1B secretion, AlphaLISA, 16 h; active compounds read low; activity change, % at 57.5 µM; 360,000 tested, 4.7% active; in the data active = activity change below about -50%; inconclusive = mostly about -30% to -49%; note: % is set by controls: 0 for no effect and ±100 for the full control effect
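THP-1 cells pretreated 1 hr with compounds (up to 57.5 uM final), then stimulated with LPS (250 ng/mL final) plus ATP (1.25 mM final); secreted IL-1B measured by AlphaLISA after 16 hr, decreased signal indicating inhibition.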
SW480 rereplic: A quantitative high throughput screen for small molecules that induce DNA re-replication in SW480 colon adenocarcinoma cells; 340,000 tested, 1.8% active; AID 624297, 2012; SW480 DNA re-replication, Hoechst DNA content imaging, 48 h; Potency, µM (series often up to 46.1 µM), inactives show at the highest dose re-replication activation, usual class: activators; note: potency is the fitted concentration of half-maximal effect; % of control where 0% means no effect; nearly all actives have a fitted effect of over 55% in size
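Cells (250 per well) received 23 nL compound or DMSO by pin tool and were kept 48 hr at 37 C, 5% CO2. Nuclei were then stained with Hoechst for 40 min and scanned for DNA content.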
KB-V1 MDR tox: qHTS assay for MDR1-selective chemotherapeutics: Primary screen using the drug-selected MDR subline cells KB-V1; KB-V1 MDR cells viability, CellTiter-Glo, 72 h; Potency, µM (top dose mostly 46.1 µM), actives largely listed as cytotoxic; 400,000 tested, 3.4% active; note: potency is the fitted concentration of half-maximal effect; % is set by controls: 0 for no effect and ±100 for the full control effect; nearly all actives have a fitted effect of over 60% in size
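Potencies derive from concentration-effect curves fitted to normalized luminescence (CellTiter-Glo) of KB-V1 cells treated for 72 h at 37 degrees C in phenol-red-free DMEM containing 10% FBS.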
KB-3-1 cytotox: qHTS assay for MDR1-selective chemotherapeutics: Primary screen using the parental adenocarcinoma cell KB-3-1 | Potency, µM (doses to about 46.1 µM), hits mostly cytotoxic | KB-3-1 viability, CellTiter-Glo ATP luminescence, 72 h | 400,000 tested, 1.4% active; note: potency is the fitted concentration of half-maximal effect; % is set by controls: 0 for no effect and ±100 for the full control effect; nearly all actives have a fitted effect of over 60% in size
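KB-3-1 cells, DMEM (no phenol red) + 10% FBS; compound by pin transfer, 72 h, 37 °C. Readout: CellTiter-Glo luminescence after 10 min. Data normalized, curve-fitted.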
MCF10A rerep: A quantitative high throughput screen for small molecules that induce DNA re-replication in MCF 10a normal breast cells | MCF 10A DNA re-replication, Hoechst nuclear intensity, 48 h | Potency, µM (titrated, usually from 46.1 µM), for the others: at the top dose activity, positive = re-replication, actives largely listed as activators | 350,000 tested, 2.9% active; note: potency is the fitted concentration of half-maximal effect; % of control where 0% means no effect; nearly all actives have a fitted effect of over 50% in size
* marks the source's active call; other numbers are inactive results; i = inactive; ? = inconclusive; / = no result given. Unless noted, calls come from the whole dose curve; as a rule, active = well fitted curve in the direction sought with a large enough effect; inconclusive = small, poorly fitted or top-dose-only effect, or another doubt; inactive = no such curve, though single readings can be large; an effect the other way counts as inactive or inconclusive.

SMILES	IL-1B inflam inh	SW480 rereplic	KB-V1 MDR tox	KB-3-1 cytotox	MCF10A rerep
COC(=O)[C@@]12C[C@@H](CC(=O)NCCCCc3ccccc3)C(=O)N(Cc3cccc4ccccc34)C1=CCC(C)(C)C2	?	/	18µM*	?	/
COc1ccc(NC(=O)CN(C)CC(=O)Nc2cccc3ccccc23)c(OC)c1	-7	-3%	?	i	1%
COc1ccc(C(=O)c2sc3nc(C)cc(-c4cccs4)c3c2N)cc1OC	-80*	?	?	i	5.2µM*
CC(C)CC(N)c1csc(NC(=O)C(c2ccccc2)c2ccccc2)n1 (stereo unspecified)	-28	/	i	?	/
CC(C)(C)n1nnnc1C(c1cccc(C(F)(F)F)c1)N1CCC(O)CC1 (stereo unspecified)	6	-15%	i	0.0046µM*	11%
CCc1ccc(NC(=O)c2ccc3c(c2)nnn3CC)cc1	/	/	i	i	/
Cn1c(SCC(=O)Nc2ccc3c(c2)OCO3)nnc1C(F)(F)F	4	4%	i	i	7%
CCCCOc1ccc(C(=O)Nc2ccc(CN3CCOCC3)cc2)cc1	-62*	?	i	i	?
C(=N\Nc1nc2ccccc2[nH]1)/c1cccs1	-71*	0%	i	i	1%
CC1(C)CC(=O)c2cc(C(=O)O)c(=O)n(-c3ccccc3)c2C1	26	-2%	i	i	15%
O=S(=O)(NC1CCN(Cc2ccccc2)CC1)c1ccc(F)c(F)c1	-7	/	i	i	/
CCC1(C)Cc2ccccc2-c2nc(NN)[nH]c(=O)c21 (stereo unspecified)	25	-13%	i	i	8%
O=C(NCCCc1ccccc1)c1ccc(F)cc1	-16	0%	i	i	-1%
CCc1ccc(NC(=O)C(=O)c2ccccc2NC(C)=O)cc1	21	12%	23µM*	i	?
CC(=O)Cn1cnc2c(cnn2-c2ccc(C)c(C)c2)c1=O	39	3%	i	i	0%
O=C(NCC(c1ccco1)N1CCCCC1)c1ccc(COc2ccccc2)cc1 (stereo unspecified)	-72*	1%	?	?	?
CCC(CC)C(=O)N1c2ccc(F)cc2CCC1C (stereo unspecified)	20	0%	i	i	3%
Cc1ccc(N2C(=O)[C@@H]3CSC(c4ccc(Cl)cc4)N3C2=O)cc1 (stereo partly specified)	/	/	i	i	/
Cc1ccc(OCCCn2cc(C#N)c3ccccc32)cc1	-21	?	16µM*	?	-5%
O=C(NCCN1CCOCC1)c1ccc2c(c1)N(Cc1cccc(F)c1)C(=O)c1ccccc1S2	?	-14%	i	i	11%
NS(=O)(=O)c1ccc(N/N=C/c2ccccc2Br)cc1	-106*	4%	i	i	6%
COc1ccc(-c2ccnc3nc(Sc4ncc(C(F)(F)F)cc4Cl)nn23)cc1	-27	6%	15µM*	i	-2%
COc1ccc(C2=NOC(C(=O)NCc3ccc(F)cc3)C2)cc1 (stereo unspecified)	16	4%	15µM*	7.3µM*	?
NNC(=O)c1ccc(Cn2cccn2)o1	14	2.3µM*	i	i	?
CC(=O)N1CCN(S(=O)(=O)c2cccc(C(=O)NCCC3=CCCCC3)c2)CC1	-6	?	i	i	?
SMILES	IL-1B inflam inh	SW480 rereplic	KB-V1 MDR tox	KB-3-1 cytotox	MCF10A rerep
CCOc1cc(CN2CCCC(N3CCN(c4ccc(F)cc4)CC3)C2)ccc1OC (stereo unspecified)	-29	-47%	i	i	4.1µM*
CCCCC(CCc1ccccn1)C(=O)c1ccccc1 (stereo unspecified)	-3	-3%	16µM*	i	?
CCCCCCN1CC(=O)N2Cc3[nH]c4ccccc4c3C[C@H]2C1=O	-58*	6%	i	i	16%
COc1cc(Br)cc(CN2CCN(C/C=C/c3ccccc3)CC2)c1O	-16	2%	i	i	21%
CCCCNC(=O)C[C@@H]1C[C@@]2(C(=O)OC)CCCCC=C2N(Cc2ccc(Cl)cc2Cl)C1=O	-5	/	i	i	/
CCCS(=O)(=O)NC(=O)C1(C)CCCN(C(=O)c2ccc(C#N)cc2)C1 (stereo unspecified)	37	/	i	i	/
Cc1ccc(-c2nn(-c3cccc([N+](=O)[O-])c3)c3c2cnc2ccc(F)cc23)cc1	/	/	i	i	/
O=C(NCCc1ccc(Cl)cc1)c1ccc2nc(N3CCOCC3)sc2c1	10	4%	i	i	21µM*
COc1ccc2c(c1)C=C(CN1CCN(C3CCCC3)C(CCO)C1)CO2 (stereo unspecified)	-11	-1%	?	i	?
Cc1ccccc1-n1c(=O)n(Cc2ccco2)c(=O)c2[nH]cnc21	-1	-5%	i	i	-2%
CCc1nnc(NC(=O)CSc2nnc3scc(-c4ccc(C)cc4)n23)s1	-4	2%	i	i	-19%
Cc1c(N)cc[n+](CC(=O)c2ccccc2)c1C	-70*	?	?	5.2µM*	-14%
CN(C(=O)c1ccc(NC(=O)Cc2ccc(NC(=O)C3CCN(C(=O)C4CCCC4)CC3)cc2)cc1)C1CC1	-71*	-26%	i	?	3%
CCC(c1nnc(SCC(=O)NCCc2ccc(OC)c(OC)c2)n1Cc1ccccc1)N(C)C (stereo unspecified)	-21	-5%	i	i	0.65µM*
CN(CC(=O)Nc1ccc(F)cc1)C(=O)CN1C(=O)NC(CCc2ccccc2)C1=O (stereo unspecified)	12	/	i	i	/
N#C/C(=C(/O)c1ccc2c(c1)OCO2)c1nc2cc(C(F)(F)F)ccc2s1	-54*	?	?	15µM*	10%
O=C(NCc1ccco1)c1cnn2c1NC(c1ccccc1)CC2C(F)(F)F (stereo unspecified)	-10	-1%	i	i	2%
OCCN1CCN(c2nc(-c3ccccc3O)nc3ccccc23)CC1	-82*	?	?	i	19%
COc1ccc(NC(=O)c2cc([N+](=O)[O-])ccc2N2CCCC2)cc1S(N)(=O)=O	-23	-123%	i	i	-2%
O=C(Nc1ccc2c(c1)OCO2)c1cc(-c2ccc(Cl)cc2)on1	/	/	i	i	/

From PubChem BioAssay
